GPR151 activ: activators of human GPR151 | 650,000 tested, 1% active | Q8TDV0 | activation, % at 11.2 µM | PathHunter beta-arrestin GPR151 cells, luminescence; in the data active = activation above about 4.9%;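 note: 0% = median of compound wells and 100% = cells with positive control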
TEAD-YAP block: TEAD-YAP interaction inhibition; HEK-TIYL cells, TEAD-Gal4/YAP UAS-luciferase luminescence; 640,000 tested, 1.4% active; inhibition, % at 9.12 µM; in the data active = inhibition above about 32%;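 note: 0% = median of test compound wells and 100% = reference inhibitor wells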
MITF primary: inhibitors of human MITF; O75030; AlphaScreen MITF homodimerization, bead proximity signal; inhibition, % at 2.6 µM; 650,000 tested, 0.91% active; in the data active = inhibition above about 50%;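 note: 0% = vehicle wells with protein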
FBW7 act: activators of human E3 ligase FBW7. AlphaScreen FBW7–phospho-cyclin E peptide binding, activator screen. Q969H0. 650,000 tested, 0.13% active. AID 1259310. normalized activity (activation), % at 26.1 µM; in the data active = normalized activity above about 1.9%;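 note: purified mutant Fbw7 with reduced substrate affinity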
Target sequence (Q969H0 whole entry, looked up): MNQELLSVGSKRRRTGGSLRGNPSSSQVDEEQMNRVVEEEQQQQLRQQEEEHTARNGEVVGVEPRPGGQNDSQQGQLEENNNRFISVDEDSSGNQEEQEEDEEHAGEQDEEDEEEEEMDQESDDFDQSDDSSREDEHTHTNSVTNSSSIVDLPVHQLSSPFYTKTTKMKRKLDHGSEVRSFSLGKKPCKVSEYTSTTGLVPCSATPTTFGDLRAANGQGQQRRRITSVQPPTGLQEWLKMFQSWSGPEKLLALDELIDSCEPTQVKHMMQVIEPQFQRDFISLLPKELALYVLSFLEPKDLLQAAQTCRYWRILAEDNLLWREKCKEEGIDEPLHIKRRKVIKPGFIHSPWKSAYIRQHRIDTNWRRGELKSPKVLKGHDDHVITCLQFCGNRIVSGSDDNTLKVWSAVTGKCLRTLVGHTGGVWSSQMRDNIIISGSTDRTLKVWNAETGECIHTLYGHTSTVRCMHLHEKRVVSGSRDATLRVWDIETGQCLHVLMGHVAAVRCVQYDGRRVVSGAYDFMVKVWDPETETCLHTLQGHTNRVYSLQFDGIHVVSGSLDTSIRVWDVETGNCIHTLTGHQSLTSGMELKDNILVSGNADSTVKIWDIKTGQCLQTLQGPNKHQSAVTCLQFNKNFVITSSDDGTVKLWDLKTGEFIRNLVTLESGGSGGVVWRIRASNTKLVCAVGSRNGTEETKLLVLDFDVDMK
* = called active by the depositor. This is a sample that favours compounds with a hit; in the whole collection about 3.5% have one here.

SMILES | GPR151 activ | TEAD-YAP block | MITF primary | FBW7 act
O=C(/C=C/c1ccc([N+](=O)[O-])cc1)Nc1ccc(-c2nnc3n2CCCCC3)cc1 | 2.6 | -1.6 | 5.2 | 0.3
COc1ccc2c(c1)C1C=CCC1C(c1ccc(C(=O)O)cc1)N2 (centres undefined) | -2.1 | -14.2 | 52.0* | -1.4
Cc1ncn(-c2ccc(Nc3ncc(Cl)c(-c4cnn(C)c4)n3)cc2)n1 | -0.8 | 72.5* | -15.6 | -0.2
COc1cc(C(=O)NCCC(=O)O)cc(OC)c1OC | 1.0 | 11.0 | 11.0 | 0.0
COc1cc(/C=C2/C(=O)N(c3cccc(C(=O)O)c3)N=C2C)cc2sc(=O)oc12 | -0.5 | -8.5 | 61.1* | -0.9
COc1cc(C(=O)OCC(C)=O)ccc1OCc1c(C)noc1C | -1.5 | 48.3* | 9.2 | -0.1
CCCN(CCC)CCCNC(=O)C(=O)Nc1ccc(C)cc1 | 0.0 | 2.6 | 5.2 | 0.2
Cc1ncn(-c2ccc(Nc3nccc(-c4ccc(N5CCCC(O)C5)c(C#N)c4)n3)cc2)n1 (centres undefined) | 1.8 | 34.6* | -6.1 | -0.1
COCC(=O)NCC1CCC2(CCN(Cc3ccc(N(C)c4ccccc4)cc3)CC2)O1 (centres undefined) | 1.0 | 3.5 | 4.3 | -0.2
N#Cc1cc(-c2ccnc(Nc3cccc(NC(=O)N4CCCC4)c3)n2)ccc1N1CCCC1 | 0.3 | 45.2* | 22.3 | 0.3
Cc1cc(C)c(C#N)c(SCC(=O)Nc2ccccn2)n1 | -0.5 | 85.5* | 8.9 | 0.2
CC(C)c1ccc(OCC(=O)NCCS(=O)(=O)N2CCN(c3ccccn3)CC2)cc1 | 1.8 | 9.3 | 7.6 | 0.7
CCOC(=O)c1cnc2c(OC)cccc2c1NCCN(C)C | -0.4 | 13.4 | 13.8 | 0.1
O=C(O)CSc1nc2ccccc2n1CC(=O)NC1CCCCC1 | -0.9 | -2.5 | 0.8 | 1.9*
COC(=O)c1sc2nc3c(c(-c4ccc(C)o4)c2c1N)CCCC3 | 2.9 | 4.7 | -6.7 | 0.0
N#Cc1cccc(NC(=O)CCCc2ccccc2)c1 | -0.3 | -40.6 | -12.3 | 0.0
CC(=O)c1c(C)n(CC(=O)Nc2cccc(C)c2)c2ccccc12 | 0.5 | 11.9 | 0.3 | 0.5
CC1CCCCC1NC(=O)CN1C(=O)CCc2ccccc21 (centres undefined) | 0.1 | 7.0 | 4.1 | -0.1
Cc1c(C(=O)c2ccccc2)oc2ccc(NC(=O)c3cccs3)cc12 | -1.5 | -54.2 | 5.2 | -0.2
O=C(c1ccc(Br)o1)N1CCN(c2cc(N3CCOCC3)ncn2)CC1 | 0.7 | -4.2 | 3.4 | 0.0
CCOC(=O)C1CCCN(C(=O)c2cc3c(-c4cccc(OC)c4)nn(C)c3s2)C1 (centres undefined) | -1.1 | 38.3* | -12.3 | 0.0
COc1ccc(C)cc1NC(=O)c1sc2nc3n(c(=O)c2c1C)CCCC3 | 1.7 | -0.4 | -0.9 | -0.2
COc1ccccc1C(O)c1nc2ccccc2n1Cc1ccccc1 (centres undefined) | 0.4 | 5.3 | 4.9 | -0.1
CCOC(=O)c1c(Cl)nc(Cl)c(Cl)c1Nc1ccc(OC)cc1 | 1.4 | 47.3* | -0.1 | 0.0
CC(=O)Oc1ccc(C(=O)N2CCN(c3cccc(C)c3C)CC2)cc1 | 0.5 | 51.3* | 6.8 | -0.2
SMILES | GPR151 activ | TEAD-YAP block | MITF primary | FBW7 act
O=C(Nc1ccccc1C(=O)N1CCCC1)c1ncoc1-c1ccccc1C(F)(F)F | 0.0 | 62.9* | -11.7 | 0.0
Cc1ccc(-c2csc(Nc3cccc(O)c3)n2)cc1 | -0.8 | 74.2* | -13.0 | -0.4
CC(=O)c1ccc(S(=O)(=O)N(C)CC(=O)/C=C2/N(C)c3ccccc3C2(C)C)cc1 | 0.8 | 38.5* | 4.2 | 0.1
O=C1CN(C(=O)COC(=O)CCN2C(=O)C3CC=CCC3C2=O)c2ccccc2N1 (centres undefined) | 3.2 | -1.1 | 3.8 | 0.0
O=C(CN1CC[n+]2c(-c3cccs3)csc21)c1ccccc1 | 0.0 | 32.1* | 8.9 | 0.0
CCOC(=O)c1sc2ncn(CC(=O)N3CCCC3)c(=O)c2c1C | 0.1 | -2.0 | 0.1 | 0.1
Nc1ccccc1S(=O)(=O)NCC(=O)O | 1.1 | 3.5 | 8.7 | 0.1
COc1ccc(C(=O)Nc2cccc(C)c2)cc1 | -9.4 | 66.3* | -3.6 | 0.0
Cc1csc(NC(=O)c2cc3c(s2)CCC(C)C3)n1 (centres undefined) | -5.8 | 74.4* | -3.2 | -0.1
CC1=NOC(=O)/C1=C/c1ccc(OCc2ccc(Cl)cc2)cc1 | -2.4 | -42.0 | 56.5* | 0.1
CN1C(=O)/C(=C/C2=Cc3ccccc3OC2)SC1=S | 1.1 | 5.6 | -6.3 | -0.1
O=C(CCCCn1c(=O)c2ccccc2n(Cc2ccc(F)cc2Cl)c1=O)NCc1cccs1 | -0.8 | -6.1 | -7.3 | -0.1
CNC(=O)c1ccccc1Nc1cc(Nc2ccc3c(c2)CC(=O)N3C)ncc1C(F)(F)F | -1.6 | 64.6* | -3.3 | -0.1

Screens as filed in PubChem.
